From PubChem
The entries come from a sample that favours hits as a whole.
ROS inducer – ROS inducers in U2OS cancer cells, primary screen, cell-based, H2DCF-DA fluorescence; U2OS ROS induction; ROS induction (% of piperlongumine), % at 10 µM; 46,000 compounds, 2% hits; AID 624156, 2012; in the data active = ROS induction above about 79%, passing the limit was not always enough;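 note: 0% = DMSO vehicle median and 100% = reference compound median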
* = called active by the depositor.

SMILES	ROS inducer
CCOc1ccccc1C(=O)N(CC#N)CC#N	-16
C[C@H]1CN([C@@H](C)CO)C(=O)c2cccc(NC(=O)Nc3cccc4ccccc34)c2O[C@@H]1CN(C)S(=O)(=O)c1ccc(F)cc1	151*
CCOC(=O)c1cnc2c(ccc3ccccc32)c1NCc1ccco1	26
C[C@@H]1CN([C@@H](C)CO)C(=O)c2cc(NC(=O)Nc3ccc4c(c3)OCO4)ccc2O[C@@H]1CN(C)C(=O)Nc1ccc(C(F)(F)F)cc1	227*
COc1ccc(-c2cc(C(F)(F)F)n3nc(C(=O)NCc4ccco4)cc3n2)cc1OC	33
COc1ccc(NC(=O)Nc2ccc3c(c2)CC(=O)N([C@@H](C)CO)C[C@H](C)[C@H](CN(C)Cc2ccc(C(=O)O)cc2)O3)cc1	133*
Cc1ccc(S(=O)(=O)N(C)C[C@@H]2Oc3ccc(NS(=O)(=O)c4ccc(Cl)cc4)cc3CC(=O)N([C@H](C)CO)C[C@H]2C)cc1	14
CCN(CC(=O)Nc1ccc(C)c(C)c1)S(=O)(=O)c1ccc(C)cc1	-2
C=CCn1cc(C=C2C(=O)OC3(CCCC3)OC2=O)c2ccccc21	45
C[C@H]1CN([C@@H](C)CO)C(=O)c2cc(NC(=O)CCCCCC(=O)Nc3ccccc3N)ccc2O[C@H]1CN(C)Cc1ccc(Cl)c(Cl)c1	38
C/C(=N\N)c1c(C)cc(C)[nH]c1=O	-6
Cc1noc(C)c1NC(=O)Nc1cccc2c1O[C@H](CN(C)Cc1ccc(Oc3ccccc3)cc1)[C@@H](C)CN([C@@H](C)CO)C2=O	88*
O=C(Cn1cnc2c(oc3ccccc32)c1=O)N1CCCCCC1	-7
O=C(c1ccc(Br)cc1)c1cc2c(cc1Br)OCCCO2	131*
Cc1cccc(CCNC(=S)Nc2ccc3nc4n(c(=O)c3c2)CCCCC4)c1	-20
CC(=O)Oc1ccccc1OC(C)c1nn(C(C)=O)c2ccccc12 (configuration not stated)	-14
COc1ccc(NC(=O)N(C)C[C@H]2Oc3ccc(NC(=O)C4CC4)cc3CC(=O)N([C@@H](C)CO)C[C@H]2C)cc1	4
COc1cc2c(cc1OC)CN(C(=O)[C@@H]1[C@H]3C(=O)O[C@H](c4ccccc4)[C@H](c4ccccc4)N3[C@H](c3ccc(OCCO)cc3)[C@@]13C(=O)Nc1ccc(C#CC4=CCCCC4)cc13)CC2	17
CCc1cc(=O)oc2c(C)c(O)ccc12	-4
Cc1ccc(C(C)C)c(OCCNC(=O)Nc2ccc(Br)cc2)c1	-21
C[C@H]1CN([C@@H](C)CO)C(=O)c2cc(NC(=O)Cc3cn(C)c4ccccc34)ccc2O[C@@H]1CN(C)Cc1ccc(-c2ccccc2)cc1	153*
COC(=O)c1c(NC(=O)C2CC(=O)NN2Cc2ccccc2)sc2c1CCC(C)C2 (configuration not stated)	40
CCOC(=O)c1sc(SC)c2c1CCc1cnc(SC)nc1-2	-7
O=C(CSc1nc(NCc2ccccc2)c2ccccc2n1)c1ccc(F)cc1	35
Cc1ccc(OCCN2CCN(c3ncnc4scc(-c5ccccc5)c34)CC2)cc1	19
SMILES	ROS inducer
CC(=O)Oc1ccc(C(=O)Nc2ccc(F)cc2F)cc1	-10
COc1ccc(OC)c2c1CC(C)(C)n1c(-c3ccc(Cl)cc3)nnc1-2	-5
COc1ccc(NC(=O)Nc2ccc3c(c2)C(=O)N([C@H](C)CO)C[C@H](C)[C@H](CN(C)C(=O)Nc2ccc(OC)cc2)OCCCC[C@@H](C)O3)cc1	0
O=C(Cn1cc(C(=O)C2CC2)c2ccccc21)NCc1cccs1	-6
C[C@@H]1CCCCO[C@H](CN(C)S(=O)(=O)c2ccccc2)[C@@H](C)CN([C@H](C)CO)C(=O)c2cc(NC(=O)c3ccccc3)ccc2O1	19
COc1ccc(-c2ccc(Nc3ccc(OC(F)(F)F)cc3)nn2)cc1	-4
COc1ccc(S(=O)(=O)N(C)C[C@@H]2Oc3ncc(C#Cc4ccc(OC)c(OC)c4)cc3C(=O)N([C@H](C)CO)C[C@@H]2C)cc1	62
N#CCSc1nc2ccccc2c(=O)n1CCn1c(SCC#N)nc2ccccc2c1=O	-14
CC(C)OC(=O)COc1cc2oc(=O)c3c(c2cc1Cl)CCC3	55
CCCN(CCC)C(=O)c1ccc(CNS(=O)(=O)c2ccc(F)cc2)cc1	-13
CCOc1ccc(C(=O)NC(C)c2ccccc2)cc1 (configuration not stated)	-14
CCCc1c(C#N)c(N)nc(SCCCN2CCN(c3cccc(Cl)c3)CC2)c1C#N	126*
COc1ccc2nc(SCC(=O)Nc3cccc(C(F)(F)F)c3)[nH]c2c1	-6
O=C(NCc1sccc1COc1ccc(Cl)cc1)Nc1ccccc1F	-5
CC(C)(C)c1ccc(C(=O)N2CCCc3ccccc32)cc1	30
CCOC(=O)C1=C(C)N(CCO)C(=O)NC1c1ccc(O)cc1 (configuration not stated)	-13
COC(=O)C1c2c(oc3cc(CO)cc(O)c3c2=O)C=CC1O (configuration not stated)	137*
COCCOC(=O)N1C(=O)[C@@]2(c3cc(C#CC4(O)CCCCCC4)ccc31)[C@H](C(N)=O)[C@H]1C(=O)O[C@H](c3ccccc3)[C@H](c3ccccc3)N1[C@@H]2c1ccccc1OCCO	31
CC(C)NC(=O)c1ccc2c(=O)[nH]c3c(C(=O)NC(C)C)sc(=S)n3c2c1	-3
CCC(=O)Oc1cc2c(C)cc(=O)oc2cc1Cl	-5
